# Reference: article PMC5913336, “True equilibrium measurement of transcription factor-DNA binding affinities using automated polarization microscopy”
# Molecular target: T1, Br (Drosophila melanogaster, UniProt Q24206 697-775)
# T1 sequence: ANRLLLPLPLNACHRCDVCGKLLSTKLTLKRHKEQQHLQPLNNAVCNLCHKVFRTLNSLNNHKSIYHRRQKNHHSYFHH
# Assay: FP; 33 mM phosphate pH 7.0, 90 mM NaCl, 0.01% Tween 20, 0.1 mM DTT, 0.5% agarose; room temperature
# Conditions: tags: N-GST (pGEX-6P-1, kept); dsDNA, one strand shown
row,Sequence,binding signal
1,GGACTTAGAAAAC,2.43 Kd / Kd of best base at the position
2,GGAATTAGAAAGC,1.36 Kd / Kd of best base at the position
3,GGAATTAGAAAAG,1.23 Kd / Kd of best base at the position
4,GGAATTAGGAAAC,2.63 Kd / Kd of best base at the position
5,GGAATTAGATAAC,1.59 Kd / Kd of best base at the position
6,GGAACTAGAAAAC,4.4 Kd / Kd of best base at the position
7,GTAATTAGAAAAC,2.7 Kd / Kd of best base at the position

# Molecular target: T2, Hb (Drosophila melanogaster, UniProt P05084 225-364)
# T2 sequence: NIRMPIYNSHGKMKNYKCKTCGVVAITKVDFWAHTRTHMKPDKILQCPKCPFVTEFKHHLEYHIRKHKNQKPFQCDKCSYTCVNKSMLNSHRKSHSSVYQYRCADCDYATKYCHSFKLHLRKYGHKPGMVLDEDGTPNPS
# Assay: as above
# Conditions: tags: N-GST (pGEX-6P-1, kept); dsDNA, one strand shown
Sequence,binding signal,Kd [nM]
AGTTCTTTAGGC,13.1 Kd / Kd of best base at the position,
AGTTTATTAGGC,11 Kd / Kd of best base at the position,
ACTTTTTTAGGC,1.03 Kd / Kd of best base at the position,
AGTTTTATAGGC,9.8 Kd / Kd of best base at the position,
AGTTTTTTAGGA,1.46 Kd / Kd of best base at the position,
AGCTTTTTAGGC,2.23 Kd / Kd of best base at the position,
ATTTTTTTAGGC,1.03 Kd / Kd of best base at the position,
AGTTTTTTAGGT,1.01 Kd / Kd of best base at the position,
AGGTTTTTAGGC,1.26 Kd / Kd of best base at the position,
AGTTTTTTAGGG,1.25 Kd / Kd of best base at the position,
AGTTTTTTATGC,1.04 Kd / Kd of best base at the position,
AGTTTTTTAGGC,,~12.5
AGTTTTTGAGGC,8.32 Kd / Kd of best base at the position,
AGTTTCTTAGGC,9.31 Kd / Kd of best base at the position,
AGTTTTTTGGGC,6.22 Kd / Kd of best base at the position,
AGTGTTTTAGGC,6.19 Kd / Kd of best base at the position,

Sequence,binding signal,Kd [nM]
AGTTTTTTAGCC,1.11 Kd / Kd of best base at the position,
AGTTTTTCAGGC,10.3 Kd / Kd of best base at the position,
AGTTTTTAAGGC,9.25 Kd / Kd of best base at the position,
AGTTTGTTAGGC,11.9 Kd / Kd of best base at the position,
AGTTTTTTTGGC,6.04 Kd / Kd of best base at the position,
TGTTTTTTAGGC,1.1 Kd / Kd of best base at the position,
AGTTTTTTAGTC,1.14 Kd / Kd of best base at the position,
GGTTTTTTAGGC,1.46 Kd / Kd of best base at the position,
CGTTTTTTAGGC,1.23 Kd / Kd of best base at the position,
AGATTTTTAGGC,3.22 Kd / Kd of best base at the position,
AATTTTTTAGGC,1.04 Kd / Kd of best base at the position,
AGTTGTTTAGGC,9.25 Kd / Kd of best base at the position,
AGTATTTTAGGC,8.15 Kd / Kd of best base at the position,
AGTTTTTTACGC,1.61 Kd / Kd of best base at the position,
AGTTTTTTAGAC,1.59 Kd / Kd of best base at the position,
AGTTTTCTAGGC,15 Kd / Kd of best base at the position,
